# In PubChem BioAssay AID2078 (The Scripps Research Institute Molecular Screening Center, 2009):
# The source made the active and inactive calls. No rule for the calls is given here.
# Tested on: Cytotoxicity
# Experiment: STAT3 inhibitors, late-stage profile, late-stage follow-up, cell-based, STAT1 panel, qPCR, cytotoxicity (AID 2078)
# Settings: cell reporter assay; series mostly up to 55.7 µM
compound,measurement,value
c1ccc(CC2CCN(c3ncnc4sccc34)CC2)cc1,outcome,inactive
